Experimental data from PubChem BioAssay (NCI).
This is part of a sample that, as a whole, favours compounds with a hit. Of some 83,000 tested, about 20% had one in any assay.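 For each line, cells grew in 96-well plates with the test compound present at a single concentration for 48 hours.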 Calls of active or inactive are those of the source. Rule for the calls: active = growth percent below 10; inactive = the rest.

system: OVCAR-5 ovarian; assay: NCI-60 one-dose screen, 48 h (100 = growth as untreated, 0 = no growth, -100 = all killed); settings: 10 µM unless noted

Row | Structure (SMILES) | growth
1 | COc1ccc2cc1Oc1ccc(cc1)C[C@H]1c3c(cc4c(c3Oc3cc5c(cc3OC)CCN(C)[C@@H]5C2)OCO4)CCN1C | 90.2% (inactive)
2 | CC(=O)c1c(C)nc2ccccc2c1/C=C/c1ccc(F)cc1 | 97.7% (inactive)
3 | CN(/C(N)=N/N=C/c1c2ccccc2cc2ccccc12)C1CCCCC1 | 78.8% (inactive)
4 | CCOC(=O)n1ccn(C)c1=S | 102% (inactive)
5 | Cc1cn(-c2cc(NC(=O)c3cncc(C#Cc4cnc(N)c5ncccc45)c3)cc(C(F)(F)F)c2)cn1 | 60.3% (inactive)
6 | O=C(Cn1cc(CSc2nc3ccccc3o2)nn1)Nc1ccc(F)cc1F | 110% (inactive)
7 | Cc1c2cnccc2c(C)c2c1c1cc(C#N)ccc1n2C | -15% (active)
8 | CNC(=O)c1ccccc1Oc1nc(Nc2cc(OC)c(OC)c(OC)c2)ncc1Br | 71.2% (inactive)
